# Source: the antibiotic and cytotoxicity screens of Wong et al. (2023)
# The campaign covered roughly 39,000 compounds. About 3,300 (8.5%) were called active. The sample as a whole holds a higher share of actives than the screen did.
# Test system: HepG2
# Experiment: cytotoxicity call (relative viability < 0.9)
# Settings: 10 µM
row,Compound,cytotoxicity call
1,COc1ccc(S(=O)(=O)Nc2ccc3c(c2)CC(=O)N([C@H](C)CO)C[C@@H](C)[C@H](CN(C)Cc2ccc(Cl)c(Cl)c2)O3)cc1,active
2,O=C(CN1CCOCC1)N[C@H]1CC[C@H](CCn2cc(C3CCCC3)nn2)O[C@@H]1CO,inactive
3,C[C@@H]1CN([C@@H](C)CO)C(=O)c2cc(NC(=O)Nc3cccc4ccccc34)ccc2O[C@H]1CN(C)Cc1ccc(C(F)(F)F)cc1,active
4,C[C@@H]1CCCCO[C@H](CN(C)Cc2ccccc2)[C@H](C)CN([C@@H](C)CO)C(=O)c2cc(NS(=O)(=O)c3ccc(Cl)cc3)ccc2O1,active
5,CCS(=O)(=O)NCC[C@H]1CC[C@H](NS(=O)(=O)c2ccccc2C)[C@@H](CO)O1,inactive
6,COc1ccc(NC(=O)N(C)C[C@H]2Oc3ccc(NC(=O)Nc4cccc5ccccc45)cc3CC(=O)N([C@H](C)CO)C[C@H]2C)cc1,inactive
7,COc1ccc(S(=O)(=O)N(C)C[C@H]2Oc3ccc(NC(=O)CCCN(C)C)cc3C(=O)N([C@H](C)CO)C[C@@H]2C)cc1,inactive
8,CCc1ccc(CCOc2ccc(CC3SC(=O)NC3=O)cc2)nc1.Cl (stereo not drawn),inactive
9,C[C@H]1COC(=O)[C@H](Cc2ccc(F)cc2)CC=CC[C@@H](CC(=O)N[C@H](CO)Cc2ccccc2)C(=O)N1,inactive
10,C=C(CO)C(=O)O[C@@H]1[C@H]2C(=C)C(=O)O[C@@H]2[C@H]2O[C@]2(C)CC/C=C(/C(=O)OC)[C@H]1OC(C)=O,active
11,COc1ccc(-c2cc(=O)c3c(O)c(OC)c(OC)c(OC)c3o2)cc1,active
12,C[C@H]1CN([C@@H](C)CO)C(=O)Cc2cc(N(C)C)ccc2O[C@@H]1CN(C)S(=O)(=O)c1cn(C)cn1,inactive
13,CC[C@H](C(=O)O)N1CCCC1,inactive
14,C[C@@H]1CCCCO[C@H](CN(C)S(=O)(=O)c2ccc(F)cc2)[C@@H](C)CN([C@H](C)CO)C(=O)c2cc(NC(=O)Cc3ccccc3)ccc2O1,active
15,CN1CCN(C(=O)C[C@@H]2C=C[C@@H](NC(=O)Cc3ccccn3)[C@H](CO)O2)CC1,inactive
16,C[C@@H]1CN([C@@H](C)CO)C(=O)c2cc(NC(=O)Nc3ccccc3)ccc2O[C@@H](C)CCCCO[C@@H]1CN(C)C(=O)NC1CCCCC1,inactive
17,Cc1noc(C)c1S(=O)(=O)Nc1ccc2c(c1)C(=O)N([C@@H](C)CO)C[C@@H](C)[C@H](CN(C)C(=O)NC1CCCCC1)O2,inactive
18,COc1ccc(NC(=O)N(C)C[C@H]2OCCCC[C@@H](C)Oc3ccc(NC(=O)Cc4ccccc4)cc3C(=O)N([C@H](C)CO)C[C@@H]2C)cc1,inactive
19,CCS(=O)(=O)NCC[C@H]1CC[C@H](NC(=O)C2CCOCC2)[C@H](CO)O1,inactive
20,CCCNC(=O)c1cc2c(c(-c3cccc(-c4ccc(F)cc4)c3)n1)[C@H](CCO)N([S@@](=O)C(C)(C)C)C2,inactive
21,C[C@@H]1CN([C@@H](C)CO)C(=O)c2cc(NS(=O)(=O)c3ccccc3)ccc2O[C@H]1CN(C)Cc1ccc(Cl)c(Cl)c1,inactive

row,Compound,cytotoxicity call
1,O=C(C[C@@H]1CC[C@@H](NC(=O)Cc2ccccn2)[C@@H](CO)O1)NCCc1ccncc1,inactive
2,Nc1ccn([C@@H]2O[C@H](CO)[C@H](O)[C@@H]2O)c(=O)n1,inactive
3,C[C@H](CO)N1C[C@H](C)[C@@H](CN(C)Cc2ccc(Cl)c(Cl)c2)Oc2ccc(NC(=O)Nc3ccc(C(F)(F)F)cc3)cc2C1=O,active
4,COc1ccc2c3c([nH]c2c1)[C@H](CO)N(C[C@]13CN(CC2CCCCC2)C1)S(=O)(=O)c1cn(cn1)C,inactive
5,CO[C@H]1CN(C)C(=O)c2cc(NC(=O)NC3CCCCC3)ccc2OC[C@@H](C)N(CCc2ccccc2)C[C@H]1C,inactive
6,Cc1noc(C)c1S(=O)(=O)N(C)C[C@H]1Oc2c(NC(=O)C3CCCCC3)cccc2C(=O)N([C@H](C)CO)C[C@H]1C,inactive
7,C[C@@H]1CCCCO[C@H](CN(C)C(=O)NC2CCCCC2)[C@H](C)CN([C@H](C)CO)C(=O)c2cc(NS(=O)(=O)c3ccc(F)cc3)ccc2O1,active
8,C[C@@H]1CCCCO[C@@H](CN(C)Cc2ccc(Cl)c(Cl)c2)[C@H](C)CN([C@@H](C)CO)C(=O)c2cc(NC(=O)c3ccccc3)ccc2O1,active
9,C[C@H](CO)N1C[C@H](C)[C@@H](CN(C)C(=O)c2cccnc2)Oc2cc(-c3cccc(C#N)c3)ccc2S1(=O)=O,inactive
10,Nc1ncnc2c1ncn2[C@@H]1O[C@H](CO)C[C@H]1O,inactive
11,C[C@H](CO)N1C[C@H](C)[C@H](CN(C)Cc2ccc3c(c2)OCO3)OCCCC[C@H](C)Oc2ccc(NC(=O)Nc3ccc4c(c3)OCO4)cc2C1=O,active
12,C[C@@H]1CCCCO[C@H](CN(C)S(=O)(=O)c2ccccc2)[C@H](C)CN([C@H](C)CO)C(=O)c2cc(NC(=O)Nc3ccccc3)ccc2O1,inactive
13,CCS(=O)(=O)N1CC[C@]2(CC1)CN(Cc1ccc3c(c1)OCO3)[C@@H](CO)c1[nH]c3cc(ccc3c12)OC,inactive
14,C[C@H](CO)N1C[C@H](C)[C@H](CN(C)C(=O)Nc2ccc(C(F)(F)F)cc2)Oc2c(NC(=O)c3nc4ccccc4s3)cccc2C1=O,inactive
15,Cc1ccc(S(=O)(=O)N(C)C[C@H]2Oc3c(NS(=O)(=O)c4ccc(F)cc4)cccc3C(=O)N([C@H](C)CO)C[C@@H]2C)cc1,inactive
16,Cc1noc(C)c1NC(=O)Nc1ccc2c(c1)CC(=O)N([C@@H](C)CO)C[C@H](C)[C@@H](CN(C)C(=O)Nc1cccc3ccccc13)O2,inactive
17,COc1ccccc1C#Cc1ccc2c(c1)O[C@@H](CN(C)Cc1ccncc1)[C@H](C)CN([C@H](C)CO)S2(=O)=O,inactive
18,Cc1noc(C)c1NC(=O)N[C@@H]1CC[C@@H](CC(=O)NCCCN(C)C)O[C@@H]1CO,inactive
19,CC/C=C\C/C=C\C/C=C\C/C=C\C/C=C\C/C=C\CCC(=O)OCC,inactive
20,CC(C)NC(=O)Nc1ccc2c(c1)C(=O)N([C@@H](C)CO)C[C@@H](C)[C@H](CN(C)Cc1ccc(C(F)(F)F)cc1)OCCCC[C@@H](C)O2,inactive
21,CC(C)NC(=O)Nc1cccc2c1O[C@H](CN(C)S(=O)(=O)c1ccccc1)[C@@H](C)CN([C@H](C)CO)C2=O,inactive

row,Compound,cytotoxicity call
1,C[C@@H]1CCCCO[C@@H](CN(C)C(=O)Nc2ccc(F)cc2)[C@H](C)CN([C@H](C)CO)C(=O)c2cc(NC(=O)C3CCCCC3)ccc2O1,inactive
2,COc1ccc(-c2cccc(-c3nc(C(=O)NCC(F)(F)F)cc4c3[C@@H](CCO)N([S@](=O)C(C)(C)C)C4)c2)cc1,inactive
3,Nc1nnc(-c2ccno2)o1,inactive
4,CCNC(=O)C=Cc1cccc(Br)c1,active
5,O=C(C[C@H]1C[C@H]2c3cc(NC(=O)Cc4ccncc4)ccc3O[C@H]2[C@@H](CO)O1)NCc1cc(F)ccc1F,inactive
6,C=CCOC(=O)[C@@H]1[C@H]2C(=O)O[C@H](c3ccccc3)[C@H](c3ccccc3)N2[C@H](c2ccc(OCCOC(=O)[C@H]3C[C@H]4C(=O)N[C@@H](CCCCNC(C)=O)C(=O)N4[C@H]3c3cccc(OCCO)c3)cc2)[C@@]12C(=O)Nc1ccc(I)cc12,inactive
7,C[C@@H]1CN([C@H](C)CO)C(=O)c2cc(NC(=O)Nc3ccc(C(F)(F)F)cc3)ccc2O[C@H]1CN(C)C(=O)NC1CCCCC1,inactive
8,C[C@H]1CN([C@@H](C)CO)C(=O)c2cc(NC(=O)Nc3cccc4ccccc34)ccc2O[C@H]1CN(C)S(=O)(=O)c1ccccc1,inactive
9,C[C@@H]1CN([C@@H](C)CO)C(=O)c2cc(NS(=O)(=O)c3ccc(Cl)cc3)ccc2O[C@@H](C)CCCCO[C@@H]1CN(C)Cc1ccc(C(F)(F)F)cc1,inactive
10,O=C1OCCC/C=C\[C@H]2O[C@@]34C=CCN(c5ccc6ccccc6c5)C(=O)[C@H]3N(CCCCCO)C(=O)[C@@H]4[C@@H]12,inactive
11,O=c1[nH]c(=O)n([C@H]2C[C@H](O)[C@@H](CO)O2)cc1F,inactive
12,O=C(CN1C(=O)c2cccc3cccc(c23)C1=O)N1CCN(CCN2C(=O)[C@@H]3[C@@H](C2=O)[C@@H]2C=C[C@@H]3C2)CC1,inactive
13,C[C@H](CO)N1C[C@H](C)[C@@H](CN(C)S(=O)(=O)c2ccc(F)cc2)Oc2ccc(NS(=O)(=O)c3ccccc3)cc2CC1=O,inactive
14,COc1ccc(cc1)CN1C[C@]2(CCN(CC2)Cc2ccccc2OC)c2c([nH]c3cc(ccc23)OC)[C@@H]1CO,inactive
15,NC1=CC(=O)c2ccccc2C1=O,inactive
16,Cc1ccc(S(=O)(=O)Nc2ccc3c(c2)C(=O)N([C@H](C)CO)C[C@H](C)[C@H](CN(C)Cc2ccc(Oc4ccccc4)cc2)O3)cc1,inactive
17,C[C@H]1CN([C@@H](C)CO)C(=O)Cc2cc(NC(=O)C3CCCCC3)ccc2O[C@H]1CN(C)C(=O)Nc1cccc2ccccc12,inactive
18,CC(NCCc1ccc(O)cc1)C(O)c1ccc(O)cc1.Cl (stereo not drawn),inactive
19,NNC(=O)[C@@H](N)Cc1ccccc1,inactive
20,C[C@@H]1CCCCO[C@@H](CN(C)Cc2ccc(Cl)c(Cl)c2)[C@H](C)CN([C@@H](C)CO)C(=O)c2cc(NC(=O)Nc3ccccc3)ccc2O1,inactive
21,COc1ccc(C2=N[C@@H](c3ccc(Cl)cc3)[C@@H](c3ccc(Cl)cc3)N2C(=O)N2CCNC(=O)C2)c(OC(C)C)c1,active
